In the library only some 6.2% were active in any assay of this set; here they are far more common.
KB-3-1 cytotox: kills parental KB-3-1 adenocarcinoma cells | hit rate 1.4% among 400,000 | AID 1347075 | Potency, µM (doses to about 46.1 µM), actives largely listed as cytotoxic | KB-3-1 viability, CellTiter-Glo ATP luminescence, 72 h; also: nearly all actives have a fitted effect of over 60% in size
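Using CellTiter-Glo luminescence, growth of non-resistant KB-3-1 adenocarcinoma cells is assessed 72 h after pin-tool compound addition at 37 °C. Normalized responses across the concentration series yield fitted curves.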
ATXN2 expr inh: ATXN2 expression inhibition; HEK-293 ATXN2-luciferase reporter, luminescence, 24 h; Potency, µM (top dose mostly 57 µM), actives largely listed as inhibitors; hit rate 0.72% among 360,000; AID 1745845; also: nearly all actives have a fitted effect of over 55% in size
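ATXN2-luciferase reporter cells (luciferase flanked by upstream and downstream ATXN2 gene portions) were treated 24 h at 37 °C with compounds at up to 57 uM. SteadyGlo luminescence gave expression; GF-AFC fluorescence gave viability.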
HT1080NT lethal: kills 2HG-producing HT-1080-NT fibrosarcoma cells; HT-1080-NT fibrosarcoma viability, CellTiter-Glo ATP luminescence, 48 h; Potency, µM (top dose mostly 46.1 µM), usual class: cytotoxic; hit rate 1.6% among 360,000;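 also: NT is the 2HG producing partner of a matched IDH1 knockdown line; nearly all actives have a fitted effect of over 55% in size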
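750 cells/well, RPMI + 5% FBS; 2 h settle, compound pin-transfer, 48 h at 37 degrees C. CellTiter-Glo 10 min RT, luminescence. Normalized to DMSO and media-only wells.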
KB-V1 cytotox: kills drug-selected multidrug resistant KB-V1 cells; KB-V1 MDR cells viability, CellTiter-Glo, 72 h; Potency, µM (highest dose often 46.1 µM), actives largely listed as cytotoxic; hit rate 3.4% among 400,000; also: nearly all actives have a fitted effect of over 60% in size
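Cells of the MDR subline KB-V1 are plated, dosed with compound at multiple concentrations, and incubated 72 h at 37 degrees C; CellTiter-Glo is then added and luminescence read after 10 min.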
ATXN viability: viability counter-screen for ATXN expression inhibitors; S2 cells (HEK-293 line with an ATXN2-luciferase reporter) viability, CellTiter-Fluor protease fluorescence, 24 h; Potency, µM (series often up to 56.7 µM), usual class: cytotoxic; hit rate 0.49% among 400,000; AID 651635; also: nearly all actives have a fitted effect of over 40% in size
HT1080 IDH1KD tx: kills HT-1080 cells with IDH1 knockdown; hit rate 2% among 360,000; Potency, µM (series often up to 46.1 µM), most hits filed as cytotoxic; HT-1080 IDH1 knockdown viability, ATP luminescence, 48 h; AID 686971
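Luminescent ATP read-out (CellTiter-Glo, 10 min at room temperature) after 48 h compound exposure at 37 °C gave viability of IDH1-knockdown HT-1080 cells. Activity was normalised to DMSO and cell-free wells, then fitted as concentration-response curves.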
Numbers stand for hits; - = inactive; ? = inconclusive; . = no result given; ! = repeats disagree. Calls follow the shape of the dose curve; as a rule, active = well fitted curve in the direction sought with a large enough effect; inconclusive = small, poorly fitted or top-dose-only effect, or another doubt; inactive = no such curve, though single readings can be large; an effect the other way counts as inactive or inconclusive.

SMILES | KB-3-1 cytotox | ATXN2 expr inh | HT1080NT lethal | KB-V1 cytotox | ATXN viability | HT1080 IDH1KD tx
COc1cccc(/C=N/NC(=O)c2cc(-c3ccccn3)nc3ccccc23)c1O | ? | 5µM | ? | ? | ? | ?
O=C1CCc2cc(-c3csc(-c4ccc(O)cc4)n3)ccc2N1 | - | . | . | - | . | .
Cc1ccc(-c2nnc(N3CCCCCC3)c3ccccc23)cc1 | 23.1µM | - | - | ? | - | -
CCn1nc([N+](=O)[O-])c(C(C#N)c2nc3cc(C(F)(F)F)ccc3s2)c(Cl)c1=O (centres undefined) | 15µM | ? | 0.63µM | ? | . | 0.32µM
COc1ccc(/C=C2\SC(=N)N(c3nccs3)C2=O)cc1OC | ? | 11.2µM | ? | - | ? | ?
N#Cc1ccc(C(=O)Nc2ccn(-c3ccccc3)n2)cc1 | - | ? | - | - | - | ?
COC(=O)c1ccc(/C=N/N2CCN(Cc3ccc(C)cc3C)CC2)cc1 | - | - | - | 18.4µM | - | -
COc1c(C)cc(S(=O)(=O)Nc2cccc(-c3ccc(N4CCOCC4)nn3)c2)c(C)c1C | 21µM | ? | . | - | ? | .
CCN1CCC(CNCc2cn(-c3ccc(OC)cc3)nc2-c2ccccc2Cl)C1 (centres undefined) | ? | - | 16µM | - | ? | ?
COc1cccc(C(=O)Nc2ccccc2-c2nnc(-c3cccc(OC)c3)o2)c1 | - | - | . | - | - | .
Cc1ccc(SC(C)C(=O)Nc2ccc(S(=O)(=O)N3CCOCC3)cc2)cc1 (centres undefined) | - | - | - | 11.6µM | - | -
COc1ccccc1N1CCN(c2ccnc3cc(Cl)ccc23)CC1 | 6.51µM | 11.2µM | 3.66µM | ? | ? | 7.31µM
Cn1c(=O)c(C(=O)NNC(=O)c2cccc(Cl)c2)c(O)c2ccccc21 | - | ? | 6.5µM | ? | ? | 9.2µM
O=C1NNC(c2ccccc2)=N/C1=C\c1ccco1 | - | - | - | - | - | -
CC(C)c1ccc(/C=C/C(=O)Nc2ccc(CN3CCOCC3)cc2)cc1 | ? | ? | ? | 16µM | ? | ?
CCOc1ccccc1NC(=O)C(OC(=O)c1cnccn1)c1ccccc1 (centres undefined) | - | - | - | 18.4µM | - | -
O=C(CN1CCN(C/C=C/c2ccccc2)CC1)Nc1cc([N+](=O)[O-])ccc1Cl | ? | - | - | 23µM | - | -
Cc1ccccc1-n1c(Cc2cccs2)n[nH]c1=S | - | - | ? | - | - | ?
Cc1ccc(C)c(N2CCN(C(=O)Nc3cn(CC(C)C)c(=O)c4ccccc34)CC2)c1 | ? | - | . | - | - | .
CC(=O)c1ccc(N2Cc3ccccc3C2=NC(=O)c2cccs2)cc1 | - | - | - | ? | ? | -
NC(=O)c1cc[n+](CC2=C(C(=O)[O-])N3C(=O)[C@@H](NC(=O)Cc4cccs4)[C@H]3SC2)cc1 | . | - | . | . | - | .
CCc1c(C(=O)Nc2ccncc2)csc1C | - | - | - | 16µM | - | -
CC(=O)C1=CCC(c2cccc3ccccc23)N(S(=O)(=O)c2ccc(C)cc2)C1 (centres undefined) | ? | - | ? | 10.3µM | - | ?
COc1ccc(CCNC(=O)C2CCN(Cc3nc(-c4ccccc4F)oc3C)CC2)cc1OC | - | - | - | 16µM | - | -
CNc1nc(NCc2ccc(N(C)C)cc2)c2sccc2n1 | - | - | ? | - | ? | ?
SMILES | KB-3-1 cytotox | ATXN2 expr inh | HT1080NT lethal | KB-V1 cytotox | ATXN viability | HT1080 IDH1KD tx
Brc1ccc(C=C2C=c3ccccc3=C2)cc1 | - | . | . | - | . | .
c1cnc2cc3c(cc2n1)C1CNCC3C1 | . | - | . | . | - | .
C=CCNC(=S)N/N=C/c1ccc(OCc2ccccc2Cl)cc1 | - | - | 3.2µM | - | - | 3.2µM
O=C(NCCCN1CCN(c2cccc(Cl)c2)CC1)C1(S(=O)(=O)c2ccc(Cl)cc2)CC1 | ? | - | - | - | - | -
COc1ccc(C2=Nn3c(nnc3-c3ccccc3OC)SC2)cc1OC1CCOC1 (centres undefined) | 0.651µM | - | . | 3.26µM | ? | .
Cc1ccc(C(=O)c2cc([N+](=O)[O-])ccc2N2CCOCC2)cc1C | 16µM | - | ? | 3.7µM | ? | 1.8µM
CN(CC(=O)Nc1ccc(F)cc1)c1ccc(S(=O)(=O)N2CCCCC2)cc1[N+](=O)[O-] | - | - | - | 13µM | ? | -
CCCCN(C=O)c1c(CC)nc2ccc(C(=O)NCCN(C)C)cn12 | - | - | - | - | - | -
CC(=O)Nc1ccc(-n2cc3c(c2-c2ccc(C)cc2)c(=O)n(C)c(=O)n3C)cc1 | - | . | . | - | . | .
Cn1c(=O)[nH]c(=O)c2c1nc(Br)n2Cc1cccc(Br)c1 | ? | - | 6.5µM | ? | - | 4.6µM
CCCN(Cc1cc2cc(C)ccc2[nH]c1=O)C(=O)c1cccc(OC)c1 | 16.4µM | - | - | 7.31µM | - | -
COc1cc(C2Oc3ccccc3C=C2[N+](=O)[O-])cc(OC)c1OC (centres undefined) | ? | . | 5.8µM | ? | 16µM | 5.8µM
O=C(N/N=C\c1ccc([N+](=O)[O-])o1)C1COc2ccccc2O1 (centres undefined) | ? | - | ? | - | - | 21µM
Cc1ccc(C(=O)Nc2ccc(-c3nc4ccccc4s3)cc2C)cc1C | ? | - | . | - | - | .
O=C(CCc1ccccc1)NC(NC(=S)Nc1ccc(Br)cc1)C(Cl)(Cl)Cl (centres undefined) | - | ? | 17.8µM | - | - | ?
COc1ccc(OCc2cccc(C(=O)O)c2)cc1 | ? | 0.32µM | ? | 18µM | - | ?
Cc1ccc(-n2cccc2C(=S)N=P(N(C)C)(N(C)C)N(C)C)cc1 | 8.2µM | ? | ? | 3.26µM | ? | 8.2µM
COc1cccc(NS(=O)(=O)c2ccc3c(c2)CCCN3C(C)=O)c1 | - | - | - | 21µM | - | -
Cc1sc2ncnc(NCc3cccnc3)c2c1C | - | - | - | - | - | -
Cc1ccc(C(=O)Nc2nc(-c3ccccn3)cs2)o1 | ? | . | - | - | ? | ?
NC(=O)c1cc(-c2ccccc2)sc1NC(=O)CN1CCCCC1 | - | - | ? | - | ? | 15µM
COc1cc(-c2nc(C)cnc2C)cc2c1OCCN(C(=O)Cc1cc(OC)c(OC)c(OC)c1)C2 | . | . | . | . | - | .
CC1=CC(=O)N(c2cccc(C(F)(F)F)c2)C1c1ccc(Cl)cc1 (centres undefined) | - | - | - | 14.6µM | - | -
O=C(Cn1ncc(Cl)c(Cl)c1=O)c1ccc(Cl)cc1 | ? | ? | 15µM | ? | ? | ?

Screens (PubChem BioAssay)
